Among the data in PubChem BioAssay (NCI) are growth inhibition values, retold here.

A short description of assay [1]: NCI Yeast Anticancer Drug Screen. Data for the rad50 strain (AID 155).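 Note: 0% = growth of vehicle-only cultures of the same strain.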 The settings on record: S. cerevisiae rad50 strain growth inhibition, hits give high values. The gist of the method:
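Readout: growth inhibition relative to vehicle-treated cultures. Compound exposure was carried out in a genetically defined yeast strain deficient in DNA damage repair.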

Assay [2] can be described thus: NCI Yeast Anticancer Drug Screen. Data for the mec2-1 strain (AID 157). The settings on record: S. cerevisiae mec2-1 strain, hits give high values. In outline:
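Readout is yeast growth inhibition, normalised to vehicle-treated controls, in the mec2-1 strain exposed to compound.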

The nature of assay [3]: NCI Yeast Anticancer Drug Screen. Data for the sgs1 mgt1 strain (AID 161).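 Note: 0% = growth of cultures given vehicle only.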 The settings on record: S. cerevisiae sgs1 mgt1 strain, hits give high values. In outline:
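Percent growth inhibition was derived by comparing compound-exposed mutant yeast with vehicle-exposed cultures. The strain carries alterations in DNA damage repair.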

A short description of assay [4]: NCI Yeast Anticancer Drug Screen. Data for the cln2 rad14 strain (AID 165).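 Note: 0% = growth equal to vehicle treated cultures.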 The settings on record: S. cerevisiae cln2 rad14 strain, hits give high values. In outline:
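Relative to vehicle controls, growth inhibition of compound-treated cln2 rad14 yeast was recorded.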

A short description of assay [5]: NCI Yeast Anticancer Drug Screen. Data for the bub3 strain (AID 167). The settings on record: S. cerevisiae bub3 mutant strain, hits give high values. In outline:
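Readout: yeast growth inhibition, expressed relative to vehicle-only wells. The test organism is a mutant strain from a panel with lesions in DNA repair or checkpoint genes.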

A short description of assay [6]: NCI Yeast Anticancer Drug Screen. Data for the mlh1 rad18 strain (AID 175). The settings on record: S. cerevisiae mlh1 rad18 strain growth inhibition, hits give high values. The gist of the method: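 Test agents were incubated with a yeast strain of defined genotype (DNA damage repair defect). Inhibition of growth was derived by comparison with vehicle-exposed cultures.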

Setting [7] is: at 5.0 µM (retest, dose inferred, filed as 0.5).
[8] abbreviates: at 50.0 µM (retest, dose inferred, filed as 5.0).

Each structure is given as a SMILES string. “And” between values parts separate entries of the source, which are not always exact repeats. Equal values may be shown once. This is part of a sample that, as a whole, favours compounds with a hit. Of some 79,000 tested, about 15% had one in any assay. Values without a mark were called inactive. The source made the active and inactive calls. Cut-off read from the data, not from the text of the source: active = growth inhibition above about 70%; inactive = the rest.

As to `[O]=[Sb][c]1ccc(Cl)cc1`, the growth inhibition in assay [1] (setting [7]) is 5%; in assay [1] (setting [8]), 42%; in assay [1] (at 50.0 µM) it was 96.7% (active); in assay [2] (setting [7]), 3%; in assay [2] (setting [8]), 36%; in assay [2] (at 50.0 µM) it was 85.5% (active). Further, the growth inhibition in assay [3] (setting [7]) is 1%; in assay [3] (setting [8]) it was 56%; in assay [3] (at 50.0 µM), 99.1% (active); in assay [4] (setting [7]), 0%; in assay [4] (setting [8]) it was 19%; in assay [4] (at 50.0 µM), 54.3%. Besides, the growth inhibition was 4% in assay [5] (setting [7]); 48% in assay [5] (setting [8]); 87.7% (active) in assay [5] (at 50.0 µM); 3% in assay [6] (setting [7]); 35% in assay [6] (setting [8]); 93.3% (active) in assay [6] (at 50.0 µM).
As for `NCCBr`, the growth inhibition in assay [1] (setting [7]) is 0%; in assay [1] (setting [8]), -26%; in assay [1] (at 50.0 µM), -8.5% and -19.5%; in assay [2] (setting [7]) it was -1%; in assay [2] (setting [8]), 1%; in assay [2] (at 50.0 µM), -7.65% and -21.2%. Also, the growth inhibition in assay [3] (setting [7]) is -3%; in assay [3] (setting [8]), -4%; in assay [3] (at 50.0 µM), 6.55% and -5.6%; in assay [4] (setting [7]), 3%; in assay [4] (setting [8]) it was -3%; in assay [4] (at 50.0 µM), -23.7% and -8.9%. Further, the growth inhibition in assay [5] (setting [7]) was -25%; in assay [5] (setting [8]) it was -6%; in assay [5] (at 50.0 µM), -0.55% and 1.2%; in assay [6] (setting [7]), 4%; in assay [6] (setting [8]) it was -2%; in assay [6] (at 50.0 µM) it was 2.25% and -0.05%.
Consider `O=P(Nc1ccccc1)(Oc1ccccc1)N1CCN(c2ccccc2)CC1` (configuration not stated), for which the growth inhibition is 0% in assay [1] (setting [7]); 97% (active) in assay [1] (setting [8]); 71.2% (active) in assay [1] (at 50.0 µM); -29% in assay [2] (setting [7]); 96% (active) in assay [2] (setting [8]); 80.7% (active) in assay [2] (at 50.0 µM). Further, the growth inhibition is -32% in assay [3] (setting [7]); 97% (active) in assay [3] (setting [8]); 84.5% (active) in assay [3] (at 50.0 µM); 22% in assay [4] (setting [7]); 96% (active) in assay [4] (setting [8]); 85.9% (active) in assay [4] (at 50.0 µM). The growth inhibition in assay [5] (setting [7]) was 14%; in assay [5] (setting [8]) it was 96% (active); in assay [5] (at 50.0 µM), 87.2% (active); in assay [6] (setting [7]), -1%; in assay [6] (setting [8]), 96% (active); in assay [6] (at 50.0 µM) it was 86.5% (active).
As to `Oc1c(Cl)c(Cl)c(Cl)c(Cl)c1Cl` (tested in a mixture with another compound), the growth inhibition was 56% and 41% and 27% in assay [1] (setting [7]); 99% (active) in assay [1] (setting [8]); 99.2% (active) and 99% (active) and 98.8% (active) in assay [1] (at 50.0 µM); 28% and 24% and -7% in assay [2] (setting [7]); 99% (active) and 100% (active) in assay [2] (setting [8]); 99.4% (active) and 99.2% (active) and 99.7% (active) in assay [2] (at 50.0 µM). Further, the growth inhibition in assay [3] (setting [7]) was 58% and 44% and 23%; in assay [3] (setting [8]), 99% (active); in assay [3] (at 50.0 µM) it was 99.4% (active) and 99.3% (active) and 99.2% (active); in assay [4] (setting [7]), 42% and 28% and 16%; in assay [4] (setting [8]), 99% (active) and 98% (active); in assay [4] (at 50.0 µM), 97.2% (active) and 99.2% (active) and 98.5% (active). The growth inhibition in assay [5] (setting [7]) is 30% and 29% and 1%; in assay [5] (setting [8]) it was 99% (active); in assay [5] (at 50.0 µM), 99.5% (active) and 99.3% (active); in assay [6] (setting [7]), 56% and 46% and 23%; in assay [6] (setting [8]) it was 99% (active); in assay [6] (at 50.0 µM), 99.2% (active) and 99% (active).
For `CC(C)C1(NC(=O)C2C=C3c4cccc5[nH]cc(c45)CC3N(C)C2)OC2(O)C3CCCN3C(=O)C(Cc3ccccc3)N2C1=O` (configuration not stated) (tested in a mixture with another compound), the growth inhibition in assay [1] (setting [7]) is 22%; in assay [1] (setting [8]), 97% (active); in assay [1] (at 50.0 µM), 98.2% (active); in assay [2] (setting [7]) it was 4%; in assay [2] (setting [8]) it was 99% (active); in assay [2] (at 50.0 µM), 98.6% (active). For the same compound, the growth inhibition in assay [3] (setting [7]) is 4%; in assay [3] (setting [8]), 96% (active); in assay [3] (at 50.0 µM), 98.7% (active); in assay [4] (setting [7]), 6%; in assay [4] (setting [8]), 98% (active); in assay [4] (at 50.0 µM) it was 96.8% (active). For the same compound, the growth inhibition in assay [5] (setting [7]) is 7%; in assay [5] (setting [8]), 98% (active); in assay [5] (at 50.0 µM), 97.5% (active); in assay [6] (setting [7]) it was 6%; in assay [6] (setting [8]), 98% (active); in assay [6] (at 50.0 µM) it was 96.8% (active).
As to `O=C1C=CC(=O)N1c1cccc2ccccc12` (tested in a mixture with another compound), the growth inhibition was -1% in assay [1] (setting [7]); 1% in assay [1] (setting [8]); 10.3% in assay [1] (at 50.0 µM); -39% in assay [2] (setting [7]); -1% in assay [2] (setting [8]); 2.7% in assay [2] (at 50.0 µM). The growth inhibition is 0% in assay [3] (setting [7]); 2% in assay [3] (setting [8]); 9.1% in assay [3] (at 50.0 µM); -1% in assay [4] (setting [7]); 3% in assay [4] (setting [8]); 15.8% in assay [4] (at 50.0 µM). Besides, the growth inhibition in assay [5] (setting [7]) was -8%; in assay [5] (setting [8]), -5%; in assay [5] (at 50.0 µM) it was 61%; in assay [6] (setting [7]), -1%; in assay [6] (setting [8]), -1%; in assay [6] (at 50.0 µM), 12.2%.
With `O=C(N/N=C/c1cc(Cl)cc(Cl)c1[O-])c1ccccc1O.O=C(N/N=C/c1cc(Cl)cc(Cl)c1[O-])c1ccccc1O.[Mn+2]`, the growth inhibition in assay [1] (setting [7]) was 57%; in assay [1] (setting [8]) it was 90% (active); in assay [1] (at 50.0 µM) it was 66.8%; in assay [2] (setting [7]), 88% (active); in assay [2] (setting [8]) it was 87% (active); in assay [2] (at 50.0 µM), 91.3% (active). For the same compound, the growth inhibition is 68% in assay [3] (setting [7]); 88% (active) in assay [3] (setting [8]); 47.1% in assay [3] (at 50.0 µM); 77% (active) in assay [4] (setting [7]); 72% (active) in assay [4] (setting [8]); 85% (active) in assay [4] (at 50.0 µM). In addition, the growth inhibition in assay [5] (setting [7]) was 89% (active); in assay [5] (setting [8]) it was 80% (active); in assay [5] (at 50.0 µM), 90.8% (active); in assay [6] (setting [7]), 56%; in assay [6] (setting [8]), 87% (active); in assay [6] (at 50.0 µM) it was 68.2%.
As to `CCOC(=O)C(Cc1ccc(O)cc1)NCc1ccc(N(CCCl)CCCl)cc1` (configuration not stated), the growth inhibition in assay [1] (setting [7]) was 83% (active); in assay [1] (setting [8]), 83% (active); in assay [1] (at 50.0 µM), 37.8%; in assay [2] (setting [7]), 36%; in assay [2] (setting [8]), 94% (active); in assay [2] (at 50.0 µM) it was 69.1%. Also, the growth inhibition in assay [3] (setting [7]) was 64%; in assay [3] (setting [8]), 99% (active); in assay [3] (at 50.0 µM), 72.2% (active); in assay [4] (setting [7]) it was 52%; in assay [4] (setting [8]) it was 84% (active); in assay [4] (at 50.0 µM) it was 56.7%. Further, the growth inhibition in assay [5] (setting [7]) is 65%; in assay [5] (setting [8]), 94% (active); in assay [5] (at 50.0 µM), 69.5%; in assay [6] (setting [7]) it was 80% (active); in assay [6] (setting [8]) it was 76% (active); in assay [6] (at 50.0 µM), 76.7% (active).
On to `CCCCCCC1CCC2CCCC(C)N12` (configuration not stated), for which the growth inhibition in assay [1] (setting [7]) was -5%; in assay [1] (setting [8]), 67%; in assay [1] (at 50.0 µM), 85.3% (active); in assay [2] (setting [7]), -4%; in assay [2] (setting [8]), 25%; in assay [2] (at 50.0 µM) it was 70.8% (active). Moreover, the growth inhibition is 10% in assay [3] (setting [7]); 68% in assay [3] (setting [8]); 88.2% (active) in assay [3] (at 50.0 µM); 14% in assay [4] (setting [7]); 43% in assay [4] (setting [8]); 71.1% (active) in assay [4] (at 50.0 µM). In addition, the growth inhibition in assay [5] (setting [7]) is -19%; in assay [5] (setting [8]), 74% (active); in assay [5] (at 50.0 µM) it was 89% (active); in assay [6] (setting [7]) it was 2%; in assay [6] (setting [8]), 57%; in assay [6] (at 50.0 µM) it was 74.9% (active).
